IP6K1 inh: IP6K1 kinase inhibition; activity change, % (series mostly up to about 58 µM); IP6K1 kinase, ADP-Glo luminescence, 2 h; stronger effect = lower value; hit rate 0.81% among 140,000; Q92551; in the data active = activity change below about -25%; note: % is set by controls: 0 for no effect and ±100 for the full control effect
Target sequence (Q92551 whole entry, looked up): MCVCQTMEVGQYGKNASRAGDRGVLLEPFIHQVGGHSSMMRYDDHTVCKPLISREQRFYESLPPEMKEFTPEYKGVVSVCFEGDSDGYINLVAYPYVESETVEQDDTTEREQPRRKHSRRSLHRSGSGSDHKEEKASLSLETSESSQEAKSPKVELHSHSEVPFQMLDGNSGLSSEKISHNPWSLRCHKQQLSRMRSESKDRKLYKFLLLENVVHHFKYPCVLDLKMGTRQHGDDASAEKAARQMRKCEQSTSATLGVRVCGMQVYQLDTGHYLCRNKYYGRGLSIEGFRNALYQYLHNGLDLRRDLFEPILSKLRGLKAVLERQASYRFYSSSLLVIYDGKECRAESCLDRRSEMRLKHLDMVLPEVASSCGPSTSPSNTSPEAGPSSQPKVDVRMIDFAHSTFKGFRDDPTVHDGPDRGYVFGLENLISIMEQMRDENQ
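ADP-Glo luminescence measures ADP made by human IP6K1 during a 2 h RT reaction with ATP/IP6 (mix at 1.3 mM/130 uM); top library doses 57.5 and 19.1 uM final.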
SNCA viab count: counter-screen for SNCA expression inhibitors: cell viability | Potency, µM (top dose mostly 57.1 µM), for inactives: at the top dose activity change, negative = cytotoxicity, most hits filed as cytotoxic | AID 1671193 | hit rate 0.12% among 150,000 | HEK-293-SNCA-luc viability, GF-AFC fluorescence, 24 h;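 note: potency is the fitted concentration of half-maximal effect; 0% = DMSO-treated cells and -100% = medium-only wells without cells; nearly all actives have a fitted effect of over 30% in size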
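Cytotoxicity counterscreen: after 24 h compound treatment of genome-edited SNCA-luciferase HEK-293 cells, live-cell protease substrate GF-AFC read by fluorescence after 30 min; activity scaled between DMSO (0%) and medium-only (-100%), curves Hill-fitted.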
KDM5B inh: blocks human KDM5B histone demethylase activity; Q9UGL1; KDM5B demethylase, FDH-coupled NADH fluorescence (FDH is formaldehyde dehydrogenase); Potency, µM (highest dose often 57.7 µM), hits mostly inhibitors; hit rate 2.6% among 220,000; AID 1347165; note: potency is the fitted concentration of half-maximal effect; 0% is about no effect; nearly all actives have a fitted effect of over 70% in size
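qHTS format, multiple compound concentrations. Buffer 50 mM HEPES pH 7.5/0.01% Tween-20; 200 nM KDM5BΔAP final; 10 min compound preincubation; substrate-mix levels 12.5 µM peptide, 25 µM α-KG, 0.25 mM NAD⁺; 30 min RT; ΔRFU.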
SNCA expr inhib: SNCA gene expression inhibition; hit rate 0.17% among 140,000; Potency, µM (series often up to 57.2 µM), inactives show at the highest dose activity change, negative = inhibition, actives largely listed as inhibitors; HEK-293 SNCA-luciferase knock-in, luminescence, 24 h;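 note: potency is the fitted concentration of half-maximal effect; plate controls were DMSO cells for no effect and cell-free wells for full effect; nearly all actives have a fitted effect of over 45% in size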
IP6K1 conf: human IP6K1 inhibition, confirmatory; shares compounds with IP6K1 inh; recombinant IP6K1 kinase, ADP-Glo luminescence, 2 h; Potency, µM (doses to about 49 µM), for the others: at the highest dose activity change, negative = inhibition, hits mostly inhibitors; hit rate 13% among 1,200; note: potency is the fitted concentration of half-maximal effect; % is set by controls: 0 for no effect and ±100 for the full control effect; nearly all actives have a fitted effect of over 65% in size
Numbers without * were called inactive; ! = not confirmed by another sample; [ ] = another dose, or the depositor's remark. Sampled rows, rich in hits. Any-hit rate of the full collection: about 3%. Unless noted, calls come from the whole dose curve; as a rule, active = well fitted curve in the direction sought with a large enough effect; inconclusive = small, poorly fitted or top-dose-only effect, or another doubt; inactive = no such curve, though single readings can be large; an effect the other way counts as inactive or inconclusive.

`CCOC(=O)C1CCN(Cc2cn3c(-c4ccc(OC)cc4)nnc3s2)CC1` gave IP6K1 inh -25.2*, SNCA viab count -7.9%, KDM5B inh inactive, SNCA expr inhib 39.6% and IP6K1 conf 12.6%.
CC(=O)Nc1cccc(-c2nc(-c3c(C)noc3C)cc3cc(C)oc23)c1 was read as IP6K1 inh -28.4*, SNCA viab count -9.1%[87.6 µM], KDM5B inh 35.5µM*, SNCA expr inhib 28.3%[87.6 µM] and IP6K1 conf -28.9%.
`CN(C)C[C@@H]1CN(c2ncccn2)C[C@H]1NS(=O)(=O)c1cc(F)ccc1F` gave IP6K1 inh 2.1, SNCA viab count 2.3%, KDM5B inh inconclusive and SNCA expr inhib 0.0%.
Screening Cc1ccc(CN(Cc2ccco2)c2cnc(S(C)(=O)=O)nc2C(=O)Nc2ccc(Br)cc2)o1 returned IP6K1 inh -27.2*, SNCA viab count 27.3%, KDM5B inh inconclusive, SNCA expr inhib -11.2% and IP6K1 conf -10.9%.
`C=Cc1ccc(Cn2c(C(=O)O)c(CNCCc3ccco3)c3ccc(C)cc32)cc1` gave IP6K1 inh -28.9*, SNCA viab count inconclusive, KDM5B inh inconclusive, SNCA expr inhib -26.6% and IP6K1 conf 1.1%.
`O=C1CC(c2ccc(F)cc2)c2c(c3ccccc3[nH]c2=O)O1` (stereo unspecified) gave IP6K1 inh -27.9*, SNCA viab count 5.1%, KDM5B inh inconclusive, SNCA expr inhib -29.2% and IP6K1 conf 12.7%.
For COc1ccc(-c2cc(C(=O)N(C)c3ccccc3)c3cnn(C)c3n2)cc1 the results were IP6K1 inh 0.5.
`Cc1cccc(NC(=O)CSc2cn(CC(=O)N3CCCCCC3)c3ccccc23)c1` gave IP6K1 inh -41.4*, SNCA viab count -21.2%, KDM5B inh inactive, SNCA expr inhib inconclusive and IP6K1 conf -4.1%.
CSc1ccc(-c2cccc(C(=O)NCCNC(=O)c3ccc(C)cc3)c2)cc1 was read as IP6K1 inh 3.2, SNCA viab count 3.9%[12.5 µM] and SNCA expr inhib 10.9%.
Screening COC(=O)[C@@H]1Cc2nc[nH]c2CN1Cc1ccc(C)cc1 returned IP6K1 inh 1.5, SNCA viab count -0.1%[87.6 µM], KDM5B inh inconclusive and SNCA expr inhib -7.0%[87.6 µM].
Screening CCCCNc1oc(-c2ccc(COc3ccc(OC)cc3)o2)nc1C#N returned IP6K1 inh -31.1*, SNCA viab count 11.1%, KDM5B inh inconclusive, SNCA expr inhib 12.0% and IP6K1 conf -0.5%.
Cc1nn(-c2ccccc2)c2c1C(C)N(C1CCN(C(=O)c3ccc(Cl)cc3)C1)C2=O (stereo unspecified) was read as IP6K1 inh 1.1.
`CCOC(=O)[C@@H]1CN(C(=O)OCC)[C@H]2c3cccc(C)c3O[C@@H]12` gave IP6K1 inh 4.8.
For Cc1nn2c(=O)cc(COC(=O)c3ccc(F)cc3)nc2s1 the results were IP6K1 inh -27.2*, SNCA viab count -4.5%, KDM5B inh inactive, SNCA expr inhib 71.4% and IP6K1 conf -13.2%.
Screening COc1cccc(-c2c(C(=O)NCc3ccccn3)nc3sccn23)c1 returned IP6K1 inh -0.2, SNCA viab count -3.0% and SNCA expr inhib -27.3%.
CCCCCC(=O)N1CCC(=O)N(CC(=O)OCC)c2ccccc2C(OC)C1 (stereo unspecified) was read as IP6K1 inh -3.7, SNCA viab count inconclusive and SNCA expr inhib -3.2%[25.6 µM].
`Cc1ccc(Sc2c(C)nn(C(=O)COc3ccccc3)c2C)cc1` gave IP6K1 inh -35.8*, SNCA viab count -6.7%, KDM5B inh inconclusive, SNCA expr inhib inconclusive and IP6K1 conf inconclusive.
For CN1C(=O)CCCCC1C(=O)NCC1CCN(Cc2cccc(F)c2)CC1 (stereo unspecified) the results were IP6K1 inh 11.3, SNCA viab count -7.3%, KDM5B inh inactive and SNCA expr inhib -24.6%.
For CCOCCNC(=O)C1CCCN(c2nccc(Nc3ccc(C)cc3)n2)C1 (stereo unspecified) the results were IP6K1 inh -2.2, SNCA viab count -6.8%[12.5 µM] and SNCA expr inhib 6.5%.
For COc1ccc(CN(Cc2ccco2)c2cnc(S(C)(=O)=O)nc2C(=O)Nc2ccc(C)cc2C)cc1 the results were IP6K1 inh -26.5*, SNCA viab count -1.2%, KDM5B inh inactive, SNCA expr inhib 3.9% and IP6K1 conf -3.2%.
`Cc1ccc(-c2csc(=Nc3ccc(F)cc3)n2Cc2ccc3c(c2)OCO3)cc1C` gave IP6K1 inh -35.8*, SNCA viab count 25.7%, KDM5B inh inconclusive, SNCA expr inhib 80.1% and IP6K1 conf -4.7%.
`Cc1cc(=O)[nH]c2nnc(SCC(=O)Nc3ccc(OC(F)(F)F)cc3)n12` gave IP6K1 inh -25.2*, SNCA viab count 2.0%, KDM5B inh inactive, SNCA expr inhib 6.8% and IP6K1 conf 5.7%.
CCOc1ccccc1N1CC(c2nc3ccccc3n2CCCOc2ccc(OC)cc2)CC1=O (stereo unspecified) was read as IP6K1 inh -27.4*, SNCA viab count 3.3%, KDM5B inh inactive, SNCA expr inhib 0.4% and IP6K1 conf 5.7%.
`COc1nccnc1NC1CCN(S(=O)(=O)c2cnc[nH]2)CC1` gave IP6K1 inh 6.8, SNCA viab count -1.8%, KDM5B inh inconclusive and SNCA expr inhib 32.0%.
Screening Cc1nn(-c2ccccc2)c2c1C(C1CC1)N(CC1CN(C(=O)c3cccc(Cl)c3)C1)C2=O (stereo unspecified) returned IP6K1 inh 8.2.
For CC(C)C[C@H](C(=O)O)c1cc(-c2ccc(C(F)(F)F)cc2)cc(-c2ccc(C(F)(F)F)cc2)c1 the results were IP6K1 inh -29.9*, SNCA viab count -34.3% and IP6K1 conf inconclusive.
CCOC(=O)c1ccc(NC(=O)Cn2c(N(C)Cc3ccccc3)nc(C)cc2=O)cc1 was read as IP6K1 inh 8.6, SNCA viab count 13.3%, KDM5B inh inactive and SNCA expr inhib -13.0%.
`Cc1ccc(OCc2ccc(-c3nc(C#N)c(N4CCN(c5cccc(Cl)c5)CC4)o3)o2)cc1` gave IP6K1 inh -34.0*, SNCA viab count 13.6%, KDM5B inh inactive, SNCA expr inhib -17.1% and IP6K1 conf -2.5%.
Screening O=S(=O)(c1cccc(Cl)c1)n1c(/C=C/c2ccccc2Cl)nc2ccccc21 returned IP6K1 inh -39.1*, SNCA viab count -22.9%, KDM5B inh inconclusive, SNCA expr inhib inconclusive and IP6K1 conf inconclusive.
`O=[N+]([O-])c1ccc(CNc2nc(NCc3cccc(C(F)(F)F)c3)nc3nc[nH]c23)cc1` gave IP6K1 inh -75.1*, SNCA viab count -3.4% and IP6K1 conf 1.64µM*!.
Cc1ccc2nc(C(C)NC(=O)c3cnc(-c4ccccn4)[nH]c3=O)[nH]c2c1 (stereo unspecified) was read as IP6K1 inh -35.8*, SNCA viab count -12.4%, KDM5B inh inconclusive, SNCA expr inhib -15.7% and IP6K1 conf inconclusive.
